About 83,000 compounds went through this panel and 20% of them were active in at least one assay; those are over-represented in the sample as a whole.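 A percent growth of 40 corresponds to 60% growth inhibition; 0 means no net growth; -100 means all cells died. Active threshold: below 10.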 Values without a mark were called inactive. Active and inactive are the calls of the source.
What follows are molecules tested on ACHN renal (assay: NCI-60 one-dose screen, 48 h (100 = growth as untreated, 0 = no growth, -100 = all killed)). Details: 10 µM unless noted.
Protocol: Growth inhibition of the ACHN human tumor cell line is measured as a screen for anti-cancer activity. Cells are grown in 96 well plates and exposed to the test compound for 48 hours. Compounds are tested at a single concentration, which is 10^-5 M for most compounds. The reported endpoint is percent growth (GI% or GIPRCNT), where numbers from 0 - 100% represent growth inhibition, and numbers from -100% - 0 represent cell death. For example, a value of 40 represents 60% growth inhibition. A value of 0 means no net growth occurred over the course of the experiment. A value of -40 indicates 40% of cells at the beginning of the experiment died by the end of the experiment. A value of -100 means all cells are dead at the end of the experiment.
NCI-60 Human Tumor Cell Lines Screen was performed using the standard one-dose NCI protocol, which is described in more detail at https://dtp.cancer.gov/discovery_development/nci-60/default.htm.
Compounds with GIPRCNT values below 10 were considered active. Activity score was based on GIPRCNT using the following formula: […]
Score is 0 for GIPRCNT values of 100 or above, 50 for GIPRCNT values of 0, and 100 for GIPRCNT values of -100.

Row | SMILES | growth
1 | CCC(C)CC(N)O (stereo not given) | 106%
2 | Cc1cc2cn3c4ccc(O)cc4[nH]c(=O)c3c2cc1C | 11.8%
3 | CCCCCCCCCCCCCCCCCC(=O)Nc1ccc(O)cc1 | 104%
4 | NC(CSC(c1ccccc1)(c1ccccc1)c1ccccc1)C(=O)NCC(=O)O (stereo not given) | 88.4%
5 | COc1ccc(/C=C2\SC(=O)N(Cc3cc(=O)oc4ccc(OC)cc34)C2=O)cc1 | 92.7%
6 | C=C(C)[C@@H]1CC[C@]2(COC(=O)c3ccccc3C(=O)O)CC[C@]3(C)[C@H](CC[C@@H]4[C@@]5(C)CCCNC(C)(C)[C@@H]5CC[C@]43C)[C@@H]12 | 65%
7 | COc1cc(-c2cc3cnccc3c3nc(N)c4ccncc4c23)cc(OC)c1OC | 34.5%
8 | COc1ccc(-c2cc(C#N)c(NNC(C)=O)[nH]2)cc1 | 103%
9 | COc1cc(OC)c(/C=C/c2ccc3ccccc3[n+]2C)c(OC)c1 | 25.6%
10 | CC(C)(C)C(=O)OCOP(=O)(OCOC(=O)C(C)(C)C)C1CC(O)N(O)C1=O (stereo not given) | 42.7%
11 | CN(C)CCOC(=O)C(C)(C)C | 98.1%
12 | Cc1ccc(C(=O)Nc2ccc(CN3CCN(C)CC3)c(C(F)(F)F)c2)cc1C#Cc1cncc2ncccc12 | -98.9% (active)
13 | CCCCCCCCc1ccc(OCCOCC[N+](C)(C)CC)cc1 (tested in a mixture with another compound) | 102%
14 | CC(C)(CNC1CCCCC1)OC(=O)c1ccccc1 | 108%
15 | Cc1ccc(C(=O)C(Br)C(Br)c2ccccc2)cc1 (stereo not given) | 44.3%
16 | Nc1cc2c(cc1Br)[nH]c(=O)c1ccccc12 | 22.5%
17 | CC1Cc2cc(F)ccc2-n2cccc21 (stereo not given) | 106%
18 | CC(=O)OCC(=O)[C@@]1(O)[C@H](C)C[C@H]2[C@@H]3C=C(C)C4=Cc5c(cnn5-c5ccc(F)cc5)C[C@]4(C)[C@H]3[C@@H](O)C[C@@]21C | 13.5%
19 | COC(=O)c1ccc2[nH]c(O)c(C(=Nc3ccc(N(C)C(=O)CN4CCN(C)CC4)cc3)c3ccc(OC)cc3)c2c1 | 14.9%
20 | CC1CCCCC[N+]12CCCC2 (stereo not given) | 101%

Row | SMILES | growth
21 | O=C(N/N=C/c1coc2ccccc2c1=O)c1cc2oc(-c3ccccc3)cc2[nH]1 | 106%
22 | O=C(Nc1ccc(-n2cc(-c3ccncc3)c(-c3ccc(Cl)c(O)c3)n2)cc1)c1cc(Cl)cc(Cl)c1 | 57.3%
23 | N=C(N)c1ccc(-c2ccc(-c3ccc(Cl)cc3)s2)s1 | -97% (active)
24 | COc1cc2c(cc1OC)C(Cc1cc(OC)c(OC)cc1[N+](=O)[O-])=NCC2 | 85.2%
25 | Oc1ccccc1/C=N/N=C/c1c(O)ccc2ccccc12 | 80%
26 | COc1ccc2c(c1)/C(=C1/S/C(=N/c3nnc(C)s3)NC1=O)C(=O)N2Cc1ccc(Br)cc1 | 36.2%
27 | COC1=CC(c2ccc[nH]2)=N/C1=C\c1[nH]c(C)c(C(=O)CCCCC(=O)NC(C)(C)C)c1C | 71.8%
28 | C/C(=C\c1ccc2ccccc2c1)[N+](=O)[O-] | -74.1% (active)
29 | N#CCCCCCCCCCCC#N | 107%
30 | COc1ccc(-c2nnc(SCC(=O)Nc3ccc(C(=O)/C=C/c4cc(OC)c(OC)c(OC)c4)cc3)n2-c2ccccc2)cc1OC | 1.79% [100 µM] (active)
31 | O=C(Nc1ccc(Cl)c(Cl)c1)O/N=C\c1c(Cl)ccc([N+](=O)[O-])c1Cl | -59.5% (active)
32 | COc1ccccc1Cn1cc2c(c1)-c1oncc1CC2 | 55.5%
33 | COc1ccc(C(=O)N2N=C(c3ccc(Br)cc3)CC2c2cn(-c3ccccc3)nc2-c2ccccc2)cc1 (stereo not given) | 87.8%
34 | O=C(CBr)OCc1ccc([N+](=O)[O-])o1 | 89.6%
35 | CC([C@H]1CCC2C3CCC4C[C@@H](N)CC[C@]4(C)C3CC[C@@]21C)N(C)C (stereo not given in full) | 78.1%
36 | CC(C)OC(=O)Nn1cnc2ccccc21 | 114%
37 | c1ccc(C(=NNc2nc3ccccc3o2)c2ccccn2)nc1 | 8.01% (active)
38 | COCC(=O)NNc1[nH]c(-c2ccc(OC)cc2)cc1C#N | 110%
39 | COc1nc(OC)nc(-c2cc(C(=O)c3ccc(Br)cc3)n3cc(C)cc(C)c23)n1 | 18.5%
40 | COc1ccc(C2CC(=O)c3c(O)cc(OC4OC(COC5OC(C)C(O)C(O)C5O)C(O)C(O)C4O)cc3O2)cc1O (stereo not given) | 117%
